Experimental findings from PubChem BioAssay (NCI) are described below.

What all share (test): NCI-60 one-dose screen, 48 h (100 = growth as untreated, 0 = no growth, -100 = all killed)
Holding throughout (conditions): 10 µM unless noted

For assay [1], the system named is NCI-H23 lung.
The test system of assay [2] is NCI-H226 lung.
The subject of assay [3] is NCI-H322M lung.
Assay [4] deals with HOP-62 NSCLC.
Assay [5] deals with NCI-H460 lung.
In assay [6] the test system is HOP-92 NSCLC.
Assay [7] relates to NCI-H522 lung.
The test system of assay [8] is A549/ATCC NSCLC.
In assay [9] the test system is 786-0 renal.
Assay [10] concerns COLO 205 colon.
The test system of assay [11] is DU-145 prostate.
The test system of assay [12] is K-562 leukemia.
Assay [13] concerns MALME-3M melanoma.
Assay [14] deals with MDA-MB-231 breast.
The test system of assay [15] is RXF 393 renal.
Assay [16] concerns SF-268 CNS.
Assay [17] relates to SF-295 CNS.
The subject of assay [18] is SF-539 CNS.
For assay [19], the system named is UACC-257 melanoma.
Assay [20] deals with M14 melanoma.

The panel holds about 83,000 compounds, 20% with a hit somewhere; the sample as a whole holds those more often.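 How to read the values: 0–100, growth inhibition (40 = 60% inhibited); 0, no net growth; -100 to 0, cell death (-40 = 40% of starting cells died; -100 = all dead).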 Unmarked numbers belong to inactive results. Activity calls are given as the source filed them. Rule for the calls: active = growth percent below 10; inactive = the rest.

With `CCSC1=CC(=O)c2ccccc2C1=O`, the growth in [1] is 85.9%; in assay [2], 88.4%; in assay [3] it was 94.6%; in assay [4] it was 76.8%; in assay [5], 112%; in [6], -2.5% (active). Besides, the growth in assay [7] is -20.9% (active); in assay [8], 93.2%; in assay [9], 111%; in [10] it was 96.9%; in assay [11], 95.1%; in assay [12] it was 2.73% (active). Also, the growth was 14% in assay [13]; 3.95% (active) in [14]; 42.8% in assay [15]; 76.5% in [16]; 97.2% in [17]; 106% in assay [18]. In addition, the growth was 83.1% in assay [19] and 84.1% in assay [20].

For `CCCCCCCCNc1cc2c3c(c1)CCCN3CCC2`, the growth in assay [1] is -9.97% (active); in [2], 39.1%; in [3], 111%; in assay [4] it was 27%; in assay [5] it was 16.9%; in [6] it was -5.51% (active). Besides, the growth is -28.4% (active) in assay [7]; 76.4% in [8]; 42.7% in [9]; 3.21% (active) in assay [10]; -2.64% (active) in assay [11]; 18.8% in [12]. Further, the growth in assay [13] was 48.5%; in [14], 6.88% (active); in [15] it was 29.1%; in assay [16] it was 18.3%; in assay [17], 14%; in assay [18], 8.74% (active). Also, the growth in [19] is -11.6% (active); in assay [20] it was 30.3%.

Consider `CCN(CC)c1ccc(/C=N\NC(=O)c2cccc(Nc3ccnc(C(F)(F)F)c3)c2)c(O)c1`, for which the growth was 39.5% in [1]; -3.12% (active) in assay [2]; 33% in assay [3]; 29.5% in assay [4]; 1.17% (active) in assay [5]; 20.6% in assay [6]. Moreover, the growth in assay [7] was 41.5%; in assay [8], 31.3%; in assay [9], 5.84% (active); in assay [10], -0.627% (active); in assay [11] it was 23.1%; in assay [12] it was 92.3%. Further, the growth in assay [13] is 24.4%; in [14] it was 13.6%; in assay [15] it was -1.92% (active); in assay [16], 10.3%; in assay [17], 16.8%; in assay [18], -38.9% (active). The growth was 27.3% in assay [19] and 21.2% in [20].

Turning to `C/C(=C(\c1ccc(OCCN2CCCCCC2)cc1)c1ccc(OC(=O)Cc2ccccc2)cc1)c1ccc(Cl)cc1`, the growth in assay [1] is 48.5%; in assay [2] it was 91.2%; in assay [3] it was 73.5%; in assay [4], 7.91% (active); in [5], -60.1% (active); in assay [6], 49.5%. For the same compound, the growth was 38.8% in assay [7]; 31.7% in [8]; -42% (active) in assay [9]; -79.7% (active) in assay [10]; 62.3% in [11]; -35.1% (active) in assay [12]. For the same compound, the growth in [13] is 22.6%; in [14] it was 35.1%; in [15], 21.1%; in assay [16] it was 49%; in [17], 3.77% (active); in [18] it was 46.9%. The figures for the growth in [19] and in assay [20] were 5.81% (active) and -53.1% (active), respectively.

In the case of `COc1ccc(Cn2cc(C(=O)N=Nc3c(O)[nH]c4c(Cl)cccc34)nn2)cc1`, the growth in assay [1] is 99.3%; in assay [2] it was 102%; in [3], 101%; in assay [4], 110%; in assay [5] it was 99.7%; in [6] it was 105%. For the same compound, the growth in [7] is 84%; in assay [8] it was 102%; in assay [9], 106%; in [10] it was 114%; in assay [11] it was 105%; in [12], 89.2%. Further, the growth in assay [13] was 99.7%; in [14] it was 98.5%; in [15] it was 109%; in assay [16] it was 94.7%; in [17], 109%; in [18], 108%. Further, the growth in assay [19] was 92.9%; in assay [20] it was 106%.

Take `CN1CCN(c2ccc(NC(=O)c3cncnc3Nc3ccc4c(ccn4Cc4cccc(F)c4)c3)cc2)CC1`: the growth in assay [1] is 72.6%; in assay [2], 85.5%; in [3], 92.9%; in assay [4], 8.44% (active); in [5] it was 30.7%; in [6], 59.9%. Moreover, the growth in assay [7] is 75.6%; in [8], 43.2%; in assay [9], -38.4% (active); in assay [10], -34% (active); in assay [11] it was 54%; in assay [12], 2.74% (active). Moreover, the growth in [13] is -82.6% (active); in [14], 11.9%; in assay [15] it was 31%; in assay [16] it was 71%; in assay [17], 80.8%; in assay [18], 45%. In addition, the growth in [19] is 65.4%; in assay [20], -59.3% (active).

`C#CC#CC#CC#CC#CC#CC#CC#CCC1OCC(COC(=O)O[C@@H](C(=O)O[C@H]2C[C@@]3(O)[C@@H](OC(=O)c4ccccc4)[C@@H]4[C@]5(OC(C)=O)CO[C@@H]5C[C@H](O)[C@@]4(C)C(=O)[C@H](OC(C)=O)C(=C2C)C3(C)C)[C@@H](NC(=O)c2ccccc2)c2ccccc2)O1` (stereo not given in full): the growth in [1] was 35.2%; in assay [2], 37.6%; in assay [3] it was 29.1%; in [4] it was 30.4%; in assay [5], 5.88% (active); in [6], 58.2%. Further, the growth in assay [7] is 24.3%; in assay [8] it was 18.7%; in assay [9] it was 32.1%; in [10], 12.6%; in assay [11], 6.68% (active); in assay [12], 12.6%. For the same compound, the growth is 41.9% in [13]; 20% in assay [14]; -9.54% (active) in [15]; 34.4% in assay [16]; 4.59% (active) in assay [17]; -0.927% (active) in assay [18]. In addition, the growth is 53% in assay [19] and -22% (active) in assay [20].
